According to article PMC7862700, “An all-to-all approach to the identification of sequence-specific readers for epigenetic DNA modifications on cytosine”:

Legend:
Assay in all cases: DAPPL (digital affinity profiling via proximity ligation, sequencing); 10 mM Tris-HCl pH 7.5, 50 mM NaCl, 1 mM DTT, 4% glycerol, room temperature, 30 min; GST-TFs on glutathione beads, 16-mer random dsDNA library, 0.1% formaldehyde crosslink after washing; high values mean tight binding
Conditions in all cases: protein: recombinant; tags: N-terminal GST; dsDNA, one strand shown
[1] = biological target: T1, FLI1 (Homo sapiens, UniProt Q01543 1-452)
T1 sequence: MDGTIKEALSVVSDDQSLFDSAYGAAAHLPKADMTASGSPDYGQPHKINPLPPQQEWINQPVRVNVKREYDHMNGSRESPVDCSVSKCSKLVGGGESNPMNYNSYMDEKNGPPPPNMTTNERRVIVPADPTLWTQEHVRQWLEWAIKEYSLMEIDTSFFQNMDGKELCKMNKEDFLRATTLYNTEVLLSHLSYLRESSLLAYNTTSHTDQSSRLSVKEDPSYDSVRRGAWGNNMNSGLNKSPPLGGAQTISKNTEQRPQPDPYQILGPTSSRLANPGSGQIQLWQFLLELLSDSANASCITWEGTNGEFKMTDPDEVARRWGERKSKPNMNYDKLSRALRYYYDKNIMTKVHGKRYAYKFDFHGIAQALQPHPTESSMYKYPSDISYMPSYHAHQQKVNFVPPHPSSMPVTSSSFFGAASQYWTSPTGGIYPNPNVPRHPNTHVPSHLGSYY
Method in brief: (§1)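 Human transcription factors carrying a GST fusion were produced in yeast, bound to glutathione beads, tagged with DNA barcodes and pooled together with a tag-only sample. Each pool was held with 200 nmole of a random double-stranded 16-mer DNA library in Tris/NaCl/DTT/glycerol buffer for 30 min at room temperature, then washed, crosslinked in 0.1% formaldehyde, proximity-ligated with BsaI/T4 ligase (1 h, 37 °C), PCR-amplified and sequenced on an Illumina NextSeq500. Binding signal is the read frequency of each hexamer for a given factor divided by its frequency in the tag-only sample.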

[2] = biological target: T2, ELK1 (Homo sapiens, UniProt P19419 1-428)
T2 sequence: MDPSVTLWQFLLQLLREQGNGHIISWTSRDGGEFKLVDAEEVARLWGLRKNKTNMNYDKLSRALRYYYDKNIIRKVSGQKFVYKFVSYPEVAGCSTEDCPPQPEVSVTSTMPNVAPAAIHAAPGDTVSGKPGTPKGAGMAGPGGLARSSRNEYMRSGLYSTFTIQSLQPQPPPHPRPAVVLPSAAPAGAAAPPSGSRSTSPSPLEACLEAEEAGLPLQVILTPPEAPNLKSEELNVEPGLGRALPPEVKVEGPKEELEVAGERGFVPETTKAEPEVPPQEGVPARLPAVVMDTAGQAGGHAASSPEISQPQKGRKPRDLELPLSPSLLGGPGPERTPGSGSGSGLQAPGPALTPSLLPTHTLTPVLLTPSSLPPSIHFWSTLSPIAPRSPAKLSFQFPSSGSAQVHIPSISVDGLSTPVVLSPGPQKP
Method in brief: as §1

[3] = biological target: T3, GABPA (Homo sapiens, UniProt Q06546 1-454)
T3 sequence: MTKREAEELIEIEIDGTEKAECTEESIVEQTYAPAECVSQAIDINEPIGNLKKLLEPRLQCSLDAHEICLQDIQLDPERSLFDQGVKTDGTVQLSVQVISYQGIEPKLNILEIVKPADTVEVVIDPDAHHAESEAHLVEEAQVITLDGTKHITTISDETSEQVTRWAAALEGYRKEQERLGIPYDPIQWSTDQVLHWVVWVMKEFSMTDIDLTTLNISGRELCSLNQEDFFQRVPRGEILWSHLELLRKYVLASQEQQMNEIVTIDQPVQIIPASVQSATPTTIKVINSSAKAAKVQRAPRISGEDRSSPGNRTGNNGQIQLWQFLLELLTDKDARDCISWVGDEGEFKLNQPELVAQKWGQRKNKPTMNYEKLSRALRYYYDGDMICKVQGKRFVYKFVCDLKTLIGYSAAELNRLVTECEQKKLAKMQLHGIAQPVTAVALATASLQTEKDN
Method in brief: as §1

[4] = biological target: T4, ERG (Homo sapiens, UniProt P11308 1-479)
T4 sequence: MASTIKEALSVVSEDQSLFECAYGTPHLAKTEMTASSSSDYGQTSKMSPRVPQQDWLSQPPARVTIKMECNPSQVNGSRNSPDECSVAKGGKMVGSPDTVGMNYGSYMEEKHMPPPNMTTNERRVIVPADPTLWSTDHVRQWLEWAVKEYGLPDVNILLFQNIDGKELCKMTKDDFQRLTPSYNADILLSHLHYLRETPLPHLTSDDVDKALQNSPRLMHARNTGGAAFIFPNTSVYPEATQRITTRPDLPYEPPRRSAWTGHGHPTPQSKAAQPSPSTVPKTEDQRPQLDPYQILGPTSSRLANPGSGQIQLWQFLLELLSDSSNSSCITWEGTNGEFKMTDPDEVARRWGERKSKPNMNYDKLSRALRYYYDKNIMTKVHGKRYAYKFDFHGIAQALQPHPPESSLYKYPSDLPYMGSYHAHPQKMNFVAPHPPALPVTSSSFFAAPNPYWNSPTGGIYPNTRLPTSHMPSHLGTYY
Method in brief: as §1

[5] = biological target: ELF1 (Homo sapiens, UniProt P32519 1-619)
Chain of ELF1 (P32519 whole entry): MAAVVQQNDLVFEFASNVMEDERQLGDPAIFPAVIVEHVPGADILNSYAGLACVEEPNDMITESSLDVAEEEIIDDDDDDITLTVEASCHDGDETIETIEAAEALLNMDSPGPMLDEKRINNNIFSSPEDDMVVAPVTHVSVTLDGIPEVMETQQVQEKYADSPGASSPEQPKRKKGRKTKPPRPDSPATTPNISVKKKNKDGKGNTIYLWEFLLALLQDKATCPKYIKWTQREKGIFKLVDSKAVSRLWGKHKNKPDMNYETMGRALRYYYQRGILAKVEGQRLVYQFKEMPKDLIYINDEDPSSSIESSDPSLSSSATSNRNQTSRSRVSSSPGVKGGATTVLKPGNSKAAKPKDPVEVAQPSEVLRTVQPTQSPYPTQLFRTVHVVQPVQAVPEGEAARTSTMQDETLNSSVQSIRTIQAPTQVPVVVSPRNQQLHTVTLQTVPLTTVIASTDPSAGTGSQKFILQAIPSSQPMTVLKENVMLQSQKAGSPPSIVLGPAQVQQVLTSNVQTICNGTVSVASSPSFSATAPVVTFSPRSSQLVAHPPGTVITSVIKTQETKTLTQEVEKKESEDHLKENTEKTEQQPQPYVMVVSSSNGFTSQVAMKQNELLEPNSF
Method in brief: as §1

[6] = biological target: T5, EHF (Homo sapiens, UniProt Q9NZC4 1-300)
T5 sequence: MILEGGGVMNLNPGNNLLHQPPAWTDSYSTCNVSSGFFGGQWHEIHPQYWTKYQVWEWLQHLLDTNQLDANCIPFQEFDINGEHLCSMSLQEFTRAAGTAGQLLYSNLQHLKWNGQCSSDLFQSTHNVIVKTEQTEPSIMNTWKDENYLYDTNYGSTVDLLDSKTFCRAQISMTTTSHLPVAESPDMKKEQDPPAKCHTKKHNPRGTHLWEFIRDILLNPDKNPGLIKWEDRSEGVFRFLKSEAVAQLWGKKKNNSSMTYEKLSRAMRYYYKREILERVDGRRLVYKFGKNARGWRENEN
Method in brief: as §1

[7] = biological target: SPIB (Homo sapiens, UniProt Q01892 1-262)
Chain of SPIB (Q01892 whole entry): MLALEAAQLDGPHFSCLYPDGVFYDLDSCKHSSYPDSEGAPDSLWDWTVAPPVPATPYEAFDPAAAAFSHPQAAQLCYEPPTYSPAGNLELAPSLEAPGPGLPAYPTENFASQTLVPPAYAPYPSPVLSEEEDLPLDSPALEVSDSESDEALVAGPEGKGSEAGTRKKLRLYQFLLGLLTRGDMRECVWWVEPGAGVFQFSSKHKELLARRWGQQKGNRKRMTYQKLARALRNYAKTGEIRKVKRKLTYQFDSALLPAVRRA
Method in brief: as §1

[8] = biological target: T6, FEV (Homo sapiens, UniProt Q99581 1-238)
T6 sequence: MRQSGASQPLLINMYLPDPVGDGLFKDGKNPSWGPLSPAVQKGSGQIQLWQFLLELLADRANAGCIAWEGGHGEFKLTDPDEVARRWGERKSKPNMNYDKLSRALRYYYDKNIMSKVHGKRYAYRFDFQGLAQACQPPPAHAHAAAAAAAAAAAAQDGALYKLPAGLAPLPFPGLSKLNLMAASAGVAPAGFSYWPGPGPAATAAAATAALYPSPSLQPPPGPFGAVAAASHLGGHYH
Method in brief: as §1

[9] = biological target: ETV5 (Homo sapiens, UniProt P41161 1-510)
Chain of ETV5 (P41161 whole entry): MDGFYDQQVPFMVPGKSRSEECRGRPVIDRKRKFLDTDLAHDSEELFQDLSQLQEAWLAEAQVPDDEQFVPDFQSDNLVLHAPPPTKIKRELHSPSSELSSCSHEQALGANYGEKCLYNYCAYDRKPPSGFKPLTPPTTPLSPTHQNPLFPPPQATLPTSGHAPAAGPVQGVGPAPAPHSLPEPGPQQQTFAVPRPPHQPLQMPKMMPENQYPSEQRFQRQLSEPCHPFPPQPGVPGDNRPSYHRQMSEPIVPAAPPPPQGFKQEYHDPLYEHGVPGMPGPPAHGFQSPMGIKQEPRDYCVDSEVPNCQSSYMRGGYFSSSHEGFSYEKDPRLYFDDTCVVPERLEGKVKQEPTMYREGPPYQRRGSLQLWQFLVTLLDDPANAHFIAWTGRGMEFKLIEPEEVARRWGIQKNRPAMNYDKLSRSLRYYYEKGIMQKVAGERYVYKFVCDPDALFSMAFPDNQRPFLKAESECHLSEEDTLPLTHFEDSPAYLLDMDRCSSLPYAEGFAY
Method in brief: as §1

[10] = biological target: T7, SPIC (Homo sapiens, UniProt Q8N5J4 1-248)
T7 sequence: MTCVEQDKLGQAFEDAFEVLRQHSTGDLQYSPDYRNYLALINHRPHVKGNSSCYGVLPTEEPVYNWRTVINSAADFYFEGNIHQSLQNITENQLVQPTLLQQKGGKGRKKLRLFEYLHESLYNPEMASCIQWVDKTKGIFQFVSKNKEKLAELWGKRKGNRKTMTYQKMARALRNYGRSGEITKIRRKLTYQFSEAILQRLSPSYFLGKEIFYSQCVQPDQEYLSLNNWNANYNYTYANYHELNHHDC
Method in brief: as §1

[11] = biological target: ELF4 (Homo sapiens, UniProt Q99607 1-663)
Chain of ELF4 (Q99607 whole entry): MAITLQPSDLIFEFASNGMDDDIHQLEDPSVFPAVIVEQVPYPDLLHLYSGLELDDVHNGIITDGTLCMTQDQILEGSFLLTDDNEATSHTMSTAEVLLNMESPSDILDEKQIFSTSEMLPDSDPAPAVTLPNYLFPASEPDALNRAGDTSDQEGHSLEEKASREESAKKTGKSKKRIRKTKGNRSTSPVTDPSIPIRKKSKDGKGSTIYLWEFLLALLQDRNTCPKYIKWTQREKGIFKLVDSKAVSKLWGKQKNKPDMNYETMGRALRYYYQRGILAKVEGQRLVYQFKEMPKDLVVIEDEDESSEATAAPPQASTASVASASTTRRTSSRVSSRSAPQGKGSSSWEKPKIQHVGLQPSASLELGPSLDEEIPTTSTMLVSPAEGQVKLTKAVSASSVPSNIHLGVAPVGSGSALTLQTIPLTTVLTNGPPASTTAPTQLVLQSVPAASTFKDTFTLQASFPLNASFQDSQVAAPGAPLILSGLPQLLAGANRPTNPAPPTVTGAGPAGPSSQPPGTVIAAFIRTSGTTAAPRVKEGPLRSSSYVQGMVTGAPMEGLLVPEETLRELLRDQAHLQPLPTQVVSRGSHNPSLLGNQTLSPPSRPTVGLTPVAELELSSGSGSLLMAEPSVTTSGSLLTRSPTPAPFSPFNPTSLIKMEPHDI
Method in brief: as §1

[12] = biological target: T8, ERF (Homo sapiens, UniProt P50548 1-548)
T8 sequence: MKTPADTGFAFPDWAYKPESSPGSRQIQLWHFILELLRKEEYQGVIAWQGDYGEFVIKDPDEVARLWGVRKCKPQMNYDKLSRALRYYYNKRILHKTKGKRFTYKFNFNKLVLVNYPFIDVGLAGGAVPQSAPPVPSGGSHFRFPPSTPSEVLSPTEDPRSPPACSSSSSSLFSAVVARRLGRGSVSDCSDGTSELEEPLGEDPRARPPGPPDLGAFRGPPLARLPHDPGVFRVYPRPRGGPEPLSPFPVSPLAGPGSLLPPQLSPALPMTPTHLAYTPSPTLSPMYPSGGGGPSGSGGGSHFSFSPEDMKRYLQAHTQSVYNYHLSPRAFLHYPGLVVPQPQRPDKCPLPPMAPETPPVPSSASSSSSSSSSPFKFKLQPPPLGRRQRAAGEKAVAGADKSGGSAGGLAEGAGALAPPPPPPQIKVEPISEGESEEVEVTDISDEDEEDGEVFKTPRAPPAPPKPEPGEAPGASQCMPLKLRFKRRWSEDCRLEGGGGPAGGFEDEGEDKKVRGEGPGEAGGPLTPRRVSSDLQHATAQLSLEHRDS
Method in brief: as §1

[13] = biological target: T9, ETV3L (Homo sapiens, UniProt Q6ZN32 1-361)
T9 sequence: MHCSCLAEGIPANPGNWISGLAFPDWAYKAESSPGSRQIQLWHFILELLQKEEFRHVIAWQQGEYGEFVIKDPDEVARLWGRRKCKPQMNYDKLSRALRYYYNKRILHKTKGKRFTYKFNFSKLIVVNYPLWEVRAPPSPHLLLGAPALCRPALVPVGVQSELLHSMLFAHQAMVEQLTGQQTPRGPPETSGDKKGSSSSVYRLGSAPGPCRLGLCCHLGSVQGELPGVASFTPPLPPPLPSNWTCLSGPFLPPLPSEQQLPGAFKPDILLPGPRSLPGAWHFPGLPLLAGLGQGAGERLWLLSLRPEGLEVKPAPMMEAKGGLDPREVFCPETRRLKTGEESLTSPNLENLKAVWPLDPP
Method in brief: as §1

[14] = biological target: T10, ETS2 (Homo sapiens, UniProt P15036 1-469)
T10 sequence: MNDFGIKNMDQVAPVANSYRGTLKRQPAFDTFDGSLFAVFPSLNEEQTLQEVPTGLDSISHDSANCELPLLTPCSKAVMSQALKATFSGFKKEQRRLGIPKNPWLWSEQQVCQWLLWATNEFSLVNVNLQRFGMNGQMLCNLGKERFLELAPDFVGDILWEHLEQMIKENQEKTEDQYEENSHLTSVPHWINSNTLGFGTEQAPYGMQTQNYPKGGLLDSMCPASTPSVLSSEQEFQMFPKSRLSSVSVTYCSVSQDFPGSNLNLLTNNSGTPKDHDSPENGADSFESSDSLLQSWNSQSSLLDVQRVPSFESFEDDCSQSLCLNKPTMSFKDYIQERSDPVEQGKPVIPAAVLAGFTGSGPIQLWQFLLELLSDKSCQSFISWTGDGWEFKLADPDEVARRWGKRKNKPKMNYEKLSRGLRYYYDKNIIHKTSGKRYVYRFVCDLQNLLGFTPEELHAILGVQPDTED
Method in brief: as §1

[15] = biological target: T11, SPDEF (Homo sapiens, UniProt O95238 1-335)
T11 sequence: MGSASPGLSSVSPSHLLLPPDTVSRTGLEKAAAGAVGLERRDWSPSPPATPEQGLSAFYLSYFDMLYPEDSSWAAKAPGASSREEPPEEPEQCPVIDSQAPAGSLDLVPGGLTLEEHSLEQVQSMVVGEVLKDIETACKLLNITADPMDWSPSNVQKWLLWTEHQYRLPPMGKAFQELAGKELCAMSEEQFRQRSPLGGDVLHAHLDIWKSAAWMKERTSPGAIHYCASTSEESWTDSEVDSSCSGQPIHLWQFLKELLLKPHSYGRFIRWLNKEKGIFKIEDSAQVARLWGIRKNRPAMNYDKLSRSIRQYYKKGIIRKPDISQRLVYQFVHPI
Method in brief: as §1

[16] = biological target: T12, ETV3 (Homo sapiens, UniProt P41162-2 1-143)
T12 sequence: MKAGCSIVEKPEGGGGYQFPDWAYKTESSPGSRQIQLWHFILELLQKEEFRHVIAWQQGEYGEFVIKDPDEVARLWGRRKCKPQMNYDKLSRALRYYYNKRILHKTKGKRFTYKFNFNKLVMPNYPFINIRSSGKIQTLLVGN
Method in brief: as §1

[17] = biological target: ETV6 (Homo sapiens, UniProt P41212 1-452)
Chain of ETV6 (P41212 whole entry): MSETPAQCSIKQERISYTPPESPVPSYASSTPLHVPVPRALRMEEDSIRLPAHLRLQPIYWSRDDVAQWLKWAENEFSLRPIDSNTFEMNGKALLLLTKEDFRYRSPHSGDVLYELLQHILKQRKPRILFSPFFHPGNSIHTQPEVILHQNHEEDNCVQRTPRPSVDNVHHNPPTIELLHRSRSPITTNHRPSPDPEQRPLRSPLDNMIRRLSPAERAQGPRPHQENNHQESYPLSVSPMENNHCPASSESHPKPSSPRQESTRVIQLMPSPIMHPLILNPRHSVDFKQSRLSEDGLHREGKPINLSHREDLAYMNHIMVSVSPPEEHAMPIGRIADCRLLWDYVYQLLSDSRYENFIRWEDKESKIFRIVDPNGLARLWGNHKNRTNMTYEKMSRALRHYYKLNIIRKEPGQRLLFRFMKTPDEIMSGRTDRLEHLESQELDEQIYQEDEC
Method in brief: as §1

Q: With CCGCTG as the sequence, how does the binding signal [1] read?
A: 1.13 fold enrichment (6-mer frequency, TF over GST control)

Q: What about the binding signal [2] of the same sequence?
A: 1.03 fold enrichment (6-mer frequency, TF over GST control)

Q: And the binding signal [3]?
A: 1.02 fold enrichment (6-mer frequency, TF over GST control)

Q: What about the binding signal [4] of the same sequence?
A: 1.05 fold enrichment (6-mer frequency, TF over GST control)

Q: What about the binding signal [5] of the same sequence?
A: 1 fold enrichment (6-mer frequency, TF over GST control)

Q: And the binding signal [6]?
A: 1.05 fold enrichment (6-mer frequency, TF over GST control)

Q: What about the binding signal [7] of the same sequence?
A: 1.07 fold enrichment (6-mer frequency, TF over GST control)

Q: What about the binding signal [8] of the same sequence?
A: 1.11 fold enrichment (6-mer frequency, TF over GST control)

Q: What about the binding signal [9] of the same sequence?
A: 1.06 fold enrichment (6-mer frequency, TF over GST control)

Q: And the binding signal [10]?
A: 1.08 fold enrichment (6-mer frequency, TF over GST control)

Q: And the binding signal [11]?
A: 1.06 fold enrichment (6-mer frequency, TF over GST control)

Q: And the binding signal [12]?
A: 1.03 fold enrichment (6-mer frequency, TF over GST control)

Q: What about the binding signal [13] of the same sequence?
A: 1.04 fold enrichment (6-mer frequency, TF over GST control)

Q: And the binding signal [14]?
A: 1.06 fold enrichment (6-mer frequency, TF over GST control)

Q: And the binding signal [15]?
A: 1.01 fold enrichment (6-mer frequency, TF over GST control)

Q: What about the binding signal [16] of the same sequence?
A: 1.08 fold enrichment (6-mer frequency, TF over GST control)

Q: What about the binding signal [17] of the same sequence?
A: 1.11 fold enrichment (6-mer frequency, TF over GST control)
